This is part of a sample that, as a whole, favours compounds with a hit. Of some 83,000 tested, about 20% had one in any assay.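 Results are percent growth after 48 hours of single-concentration exposure. 100 means growth as in untreated cells, lower positive values show inhibition; negative values down to -100 show cell death.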 Activity calls are given as the source filed them. The calls were made as follows: active = growth percent below 10; inactive = the rest.
Key:
Test in all cases: NCI-60 one-dose screen, 48 h (100 = growth as untreated, 0 = no growth, -100 = all killed)
Conditions in all cases: 10 µM unless noted
[1] = system: T-47D breast
[2] = system: BT-549 breast
[3] = system: MDA-MB-435 melanoma
[4] = system: SW-620 colon
[5] = system: MCF7 breast
[6] = system: HCT-116 colon
[7] = system: HCC-2998 colon
[8] = system: KM12 colon

Measured: growth

Cn1cc(-c2csc(-c3c[nH]c4ccccc34)n2)c2cccnc21
inactive: [1] 27.2% | [2] 49.6% | [4] 29.6% | [5] 13.6% | [6] 30.5% | [7] 33.2% | [8] 32.5%
active: [3] -13.9%

Nc1c(C(=O)Nc2cccc3ccccc23)sc2nc3c(cc12)CCCC3
inactive: [1] 55.7% | [2] 64.6% | [4] 31% | [5] 20.6% | [6] 20.7% | [7] 26.7% | [8] 26.7%
active: [3] -63.1%

COc1ccc(O)c(-c2cc(-c3ccc(Cl)cc3)c(C#N)c(=O)[nH]2)c1
inactive: [1] 57.3% | [4] 74.7% | [5] 46.6% | [6] 73.4% | [7] 70.6% | [8] 57.6%
active: [2] 9.41% | [3] 5.98%

N#CC1=C(N)Oc2ccc3ccccc3c2C1c1ccccc1 (stereo not drawn)
active: [3] -21.6%
inactive: [1] 40.8% | [2] 19.8% | [4] 28% | [5] 14.8% | [6] 19.4% | [7] 69.3% | [8] 24.5%

O=C1C(Cl)=C(Nc2ccc(S(=O)(=O)c3ccc(NC4=C(Cl)C(=O)c5ccccc5C4=O)cc3)cc2)C(=O)c2ccccc21
active: [1] -39.6% | [4] 0.736% | [5] -55.1% | [6] -85.7% | [8] 5.09%
inactive: [2] 31.4% | [3] 10.5% | [7] 47.1%

N#CC1=C(N)Oc2c(c(N)nn2-c2ccccc2)C1c1ccc(Cl)cc1 (stereo not drawn)
inactive: [1] 86.7% | [2] 81.5% | [3] 105% | [4] 98.1% | [5] 98.7% | [6] 96.2% | [7] 113% | [8] 104%

Cc1ccc(Sc2sc(-c3ccccc3)nc2[P+](c2ccccc2)(c2ccccc2)c2ccccc2)cc1
active: [1] -9.83% | [2] -15.4% | [3] -16.3% | [4] 8.24% | [5] -4.53% | [6] -14.3% | [7] -11.2% | [8] -37.6%

O=c1c2sc3ncc(Br)cc3c2ncn1-c1cccc(Cl)c1
inactive: [1] 61.9% | [2] 78.9% | [3] 75.2% | [4] 58.8% | [5] 94.2% | [6] 27.4% | [7] 104% | [8] 72.2%

O=C1c2cc3c(cc2-c2c1c1ccc(Cl)cc1c(=O)n2C[C@H](O)[C@@H](O)[C@H](O)CO)OCO3
inactive: [6] 11.1% | [7] 16.3%
active: [1] -8.86% | [2] -1.82% | [3] -39.2% | [4] 2.65% | [5] 1.66% | [8] 7.14%

COc1cc2nc(Cl)nc(Nc3cccc(C(=O)/C=C/c4ccc(Br)cc4)c3)c2cc1OC
inactive: [1] 72.4% | [2] 79.7% | [3] 89.6% | [4] 15.1% | [5] 31.7% | [6] 15.8% | [7] 104% | [8] 78.1%

Cc1cc(N2CCCC2)nc(N(CCNc2ccnc3cc(Cl)ccc23)Cc2ccco2)n1
inactive: [1] 12.4% | [2] 22.3% | [3] 44% | [4] 25.5% | [5] 17.9% | [7] 76.6% | [8] 50%
active: [6] -50.9%

Cn1c(=O)c2c(ncn2CCC(=O)Nc2ccc(F)cc2)n(C)c1=O
inactive: [1] 94.1% | [2] 90.3% | [3] 110% | [4] 106% | [5] 100% | [6] 87.7% | [7] 115% | [8] 103%

Cn1cc(-c2nc(-c3c[nH]c4ncccc34)cs2)c2ccccc21
inactive: [1] 29.1% | [2] 82.9% | [3] 36.5% | [4] 95.8% | [5] 10.5% | [6] 76.9% | [7] 32.6% | [8] 12.9%

C[C@H]1OC(=O)/C=C/[C@@H](O)[C@@H](O)CCCCCCCC[C@@H]1O
inactive: [1] 59.9% | [2] 105% | [3] 106% | [4] 102% | [5] 101% | [6] 88.4% | [7] 102% | [8] 101%

OCC(CO)(CCl)CCl
inactive: [1] 94.2% | [2] 95.6% | [3] 105% | [4] 101% | [5] 94.2% | [6] 78.6% | [7] 101% | [8] 99.9%

Cn1cc(-c2nc(-c3c[nH]c4ncccc34)cs2)c2cc(F)ccc21
active: [3] 0.641% | [5] 7.84% | [8] -12.7%
inactive: [1] 24.3% | [2] 58% | [4] 31.8% | [6] 20.3% | [7] 20.5%

COc1ccc(-c2nc(Nc3ccc(-c4nc5ccccc5[nH]4)cc3)nc(N3CCOCC3)n2)cc1
inactive: [1] 16.1% | [8] 12.4%
active: [2] 5.16% | [3] -38% | [4] 3.57% | [5] -44.3% | [6] 4.8% | [7] -19.8%

COc1cc(C(=O)/C=C/c2cc(-c3ccc4c(c3)OCO4)n[nH]2)cc(OC)c1OC
active: [2] -11.2% | [4] -15.1% | [5] 6.06% | [6] 6.54% | [8] 1.81%
inactive: [1] 19.7% | [3] 40% | [7] 85.4%

Cn1cc(-c2csc(-c3cn(CCNC(=O)OC(C)(C)C)c4ccccc34)n2)c2cccnc21
active: [1] -1.03%
inactive: [2] 67.2% | [3] 74.5% | [4] 92.4% | [5] 39.4% | [6] 81.1% | [7] 95.8% | [8] 59.2%

CC(=O)O[C@H]1CC[C@]2(C)[C@H]3C(=O)C=C4[C@@H]5C[C@](C)(C(=O)N6CCCNCC6)CC[C@]5(C)CC[C@@]4(C)[C@]3(C)CC[C@H]2C1(C)C
active: [1] -49.6% | [3] -14.9% | [4] -88.7% | [5] -88.7% | [6] -95.3%
inactive: [2] 86.9% | [7] 11.2% | [8] 13.4%

CN(C)CCCCC(C(=O)CBr)(c1ccccc1)c1ccccc1
inactive: [2] 24.3% | [3] 36.3% | [7] 71.7% | [8] 68.8%
active: [1] -54.2% | [4] -49.7% | [5] 3.55% | [6] -60.1%

CC1(C)NCCC[C@]2(C)[C@H]3CC[C@@H]4[C@H]5[C@H](C(=O)/C=C/c6ccccn6)CC[C@]5(CO)CC[C@@]4(C)[C@]3(C)CC[C@@H]12
inactive: [1] 30.7% | [2] 64.6% | [3] 57.3% | [5] 20.3% | [7] 47.9% | [8] 25.5%
active: [4] -51% | [6] -7.47%

Cc1ccc(-c2nn(Cc3cn(-c4cc(C)nc5ccccc45)nn3)c3ncnc(N)c23)cc1
inactive: [1] 19.6% | [2] 64.4% | [3] 50.2% | [4] 82.4% | [5] 34.6% | [6] 53.8% | [7] 76.4% | [8] 74.4%

Cn1cc(-c2csc(-c3cn(CCCN4CCCCC4)c4ccc(Br)cc34)n2)c2cccnc21
inactive: [1] 21.8% | [2] 70.9% | [7] 85.5%
active: [3] -69.5% | [4] -74.3% | [5] -64.6% | [6] -89.5% | [8] 9.18%

CCCCCCCN(CCCCCCC)C(=N)c1ccnc2ccccc12
inactive: [2] 56%
active: [1] -39.9% | [3] -88.5% | [4] -75.9% | [5] -62.2% | [6] -83.7% | [7] -87% | [8] -16.8%

CN(C)c1ccc(C(=O)c2ccc(N(C)C)c(N)c2)cc1N
active: [3] -32.1%
inactive: [1] 21.9% | [2] 31.9% | [4] 10.2% | [5] 15% | [6] 23.6% | [7] 86.1% | [8] 17.7%

CC(=O)N1N=C(c2ccc(C)cc2)CC1c1ccc(Oc2ccc(Br)cc2)cc1 (stereo not drawn)
inactive: [1] 60.6% | [2] 89.3% | [3] 97.6% | [4] 86.7% | [5] 81.8% | [6] 87.3% | [7] 96.9% | [8] 85.5%

Nc1ccccc1NC(=O)c1ccc(CN2CCC/C(=C\c3ccccn3)C2=O)cc1
active: [1] 8.73% | [3] -42.7% | [5] 6.01% | [6] 5.7%
inactive: [2] 52.9% | [4] 12.3% | [7] 31.5% | [8] 25.2%

CCN(CC)CCCCCNc1cc(OC(=O)c2ccccc2)cc2cccnc12
inactive: [1] 76.6% | [2] 97.2% | [3] 53.6% | [4] 80.8% | [5] 134% | [6] 44.5% | [7] 104% | [8] 81.3%

CCOC(=O)C1OC1(c1ccccc1)c1ccccc1 (stereo not drawn)
inactive: [1] 110% | [2] 110% | [3] 104% | [4] 105% | [5] 105% | [6] 107% | [7] 117% | [8] 94.3%

CC(C)=CCC[C@](C)(O)[C@H]1CC[C@]2(C)[C@@H]1CC[C@@H]1[C@@]3(C)C/C(=C/c4cccc([N+](=O)[O-])c4)C(=O)C(C)(C)[C@@H]3CC[C@]12C
inactive: [1] 60.2% | [2] 97.1% | [3] 94.2% | [4] 72.6% | [5] 72.8% | [6] 51.5% | [7] 85.7% | [8] 86%
